Compound activity deposited in PubChem BioAssay by several laboratories.
In the library only some 4.8% were active in any assay of this set; here they are far more common.
Mdm2 MdmX PPI – inhibitors of human Mdm2-MdmX association, primary screen, cell-based, luminescence, split luciferase, SaOS-2, uHTS | Protein Mdm4 (Homo sapiens) + E3 ubiquitin-protein ligase Mdm2 (Homo sapiens), … | SaOS-2 split-luciferase Mdm2/MdmX complementation | inhibition, % at 8 µM | actives 3% (n = 330,000) | AID 485346, 2010;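 active = inhibition of at least 50% at 8 µM in the primary screen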
Target sequence (O15151 whole entry, looked up): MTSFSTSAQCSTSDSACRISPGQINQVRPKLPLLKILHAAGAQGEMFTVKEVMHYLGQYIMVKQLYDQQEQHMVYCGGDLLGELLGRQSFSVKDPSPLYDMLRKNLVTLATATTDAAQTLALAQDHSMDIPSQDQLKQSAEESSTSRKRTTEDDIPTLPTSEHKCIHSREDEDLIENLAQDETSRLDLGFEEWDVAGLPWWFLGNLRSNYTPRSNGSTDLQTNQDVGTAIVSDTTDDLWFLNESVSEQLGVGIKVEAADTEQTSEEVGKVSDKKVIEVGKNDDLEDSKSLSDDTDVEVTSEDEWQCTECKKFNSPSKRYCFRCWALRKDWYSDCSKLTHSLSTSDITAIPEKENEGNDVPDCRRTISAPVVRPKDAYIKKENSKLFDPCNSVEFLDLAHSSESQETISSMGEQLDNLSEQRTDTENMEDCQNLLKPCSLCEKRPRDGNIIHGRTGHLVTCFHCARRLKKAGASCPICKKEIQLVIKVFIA
Target sequence (Q00987 whole entry, looked up): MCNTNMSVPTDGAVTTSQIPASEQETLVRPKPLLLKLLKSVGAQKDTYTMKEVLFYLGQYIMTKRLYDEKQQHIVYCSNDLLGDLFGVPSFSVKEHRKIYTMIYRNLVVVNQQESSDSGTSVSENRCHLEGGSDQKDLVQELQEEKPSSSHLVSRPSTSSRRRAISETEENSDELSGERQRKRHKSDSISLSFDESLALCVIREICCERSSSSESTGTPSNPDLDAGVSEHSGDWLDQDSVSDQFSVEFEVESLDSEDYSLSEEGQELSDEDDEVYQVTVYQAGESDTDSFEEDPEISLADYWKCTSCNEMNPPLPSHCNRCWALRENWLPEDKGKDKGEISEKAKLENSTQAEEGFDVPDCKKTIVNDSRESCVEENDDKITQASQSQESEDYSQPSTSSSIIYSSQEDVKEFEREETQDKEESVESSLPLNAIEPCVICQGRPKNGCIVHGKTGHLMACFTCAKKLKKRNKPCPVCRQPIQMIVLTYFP
Beta cell apopt – inhibitors of cytokine-induced beta cell apoptosis, primary screen, luminescence. protection from apoptosis, % (no concentration beside the values). actives 0.8% (n = 300,000). INS-1E cytokine-induced death, ATP luminescence, 48 h; percent of positive-control rescue, neutral wells zero. AID 435005, 2010;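 active = Every replicate reaches about 75%, or at least half do and their mean reaches it too, limit read from the data; inconclusive = At least half of replicates reach the limit but their mean does not; inactive = Under half of replicates reach the limit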;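 also: 0% = cytokine-treated negative control wells and 100% = positive control rescue; higher means more ATP so stronger rescue from cytokine killing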
Calb FLC – C. albicans growth inhibition with fluconazole, primary screen, CaCi-2 strain, Alamar Blue fluorescence; C. albicans CaCi-2 (fluconazole-resistant clinical isolate) + fluconazole, 48 h; growth inhibition, % (no concentration beside the values); actives 0.57% (n = 300,000); AID 1979, 2009;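 active = growth inhibition above about 58% in most replicates, limit read from the data, passing the limit was not always enough; inconclusive = exactly half the replicates above a set limit; inactive = most replicates below a set limit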;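 also: all wells also contain fluconazole at 8 µg/ml as a sub-toxic cotreatment; 0% = median of DMSO wells and 100% = median of geldanamycin control wells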
CSC inhib – cancer stem cell viability inhibitors, primary screen, luminescence | cancer stem cell-like cells viability | inhibition, % at 7.5 µM | actives 1.1% (n = 300,000) | AID 2717, 2010; in the data active = inhibition above about 75%; inconclusive = no clear call, values can overlap the other calls; tested in HMLE shEcad cells
MPTP inh – mitochondrial permeability transition pore inhibitors, primary screen, biochemical, isolated mouse mitochondria, absorbance. Ca2+ swelling absorbance, 30 min. inhibition, % at 10 µM. actives 1.4% (n = 360,000). AID 602449, 2012;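 active = inhibition of 50% or more, scaled per plate between neutral and stimulator controls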;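 also: 0% = DMSO wells given calcium and 100% = 1 mM EGTA wells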
Mdm2-MdmX conf – Mdm2-MdmX complex disruptors, retested hits, confirmation, luminescence, single concentration | actives 55% (n = 10,000) | inhibition, % at 8 µM | Mdm2-MdmX binding, luminescent assay | shares compounds with Mdm2 MdmX PPI; in the data active = inhibition above about 40%
FLuc counter – full-length luciferase signal inhibition, confirmation, counter-screen for Mdm2/MdmX interaction inhibitor project, cell-based, single concentration, SaOS-2. shares compounds with Mdm2 MdmX PPI. SaOS-2 full-length luciferase counterscreen, luminescence. inhibition, % at 8 µM. actives 77% (n = 6,200). AID 504607, 2011;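 active = mean inhibition at 8 µM reaching about 37%, which flags the compound as non-specific, limit read from the data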;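 also: p53-null SaOS-2 cells with luciferase driven by a doxycycline-inducible promoter; compound on cells about two nights before reading with doxycycline added after day one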
An asterisk follows results filed as active; ? = inconclusive; / = no result shown.

SMILES	Mdm2 MdmX PPI	Beta cell apopt	Calb FLC	CSC inhib	MPTP inh	Mdm2-MdmX conf	FLuc counter
CCc1nnc(NC(=O)c2nc(S(=O)(=O)Cc3ccc(C)cc3)ncc2Cl)s1	95*	/	0	/	-2	80*	52*
CC12CCC(C)(c3nc4ccccc4nc31)C2(C)C	34	-3	0	66	-2	/	/
Cc1ncc([N+](=O)[O-])n1CC(=O)Nc1ccc(F)cc1F	15	-6	-1	-8	0	/	/
Cc1c2ccccc2c(C)c2c1ccc1ccccc12	79*	-6	/	26	1	40*	98*
O=C(CSc1nc(-c2ccccc2)cs1)Nc1nccs1	59*	-3	112*	8	2	-7	/
COc1ccc(-n2c(SCC(=O)N(C)C3CCS(=O)(=O)C3)nc3ccc(O)cc3c2=O)cc1OC (stereo not drawn)	26	-2	/	-11	-1	/	/
CCc1cccc(NS(=O)(=O)c2c(C)nc3sc(CC)nn3c2=O)c1	53*	-8	/	6	1	2	/
CC1(C)C(=O)Nc2ccccc2N1C(=O)Cn1ncc(Cl)c(Cl)c1=O	100*	-21	7	?	0	91*	40*
COc1cccc(/C(O)=C/c2nc3ccc(C(=O)NCCc4cccc(C)c4)cc3[nH]c2=O)c1	65*	10	-2	16	1	2	/
CC1=Nc2cc(C(=O)N3CCCC3)ccc2Sc2c(C)ccc(C)c21	90*	-1	16	33	0	67*	23
O=C(CCl)Nc1cccc(-c2cnc3ccccc3n2)c1	97*	-3	0	41	0	99*	55*
c1ccc(CNCCC(Cc2ccccc2)c2ccco2)cc1 (stereo not drawn)	19	-11	-12	31	23	/	/
O=C(c1cc(-c2ccccc2Cl)nc2ccc(Br)cc12)N1CCN(c2ccccn2)CC1	74*	106*	-9	16	0	9	/
CCOC(=O)/C(C#N)=C/c1cc(C)n(-c2ccc(Br)cc2)c1C	-6	3	2	-4	/	/	/
O=C(Nc1ccc(Br)cn1)c1cccc2ccccc12	56*	17	2	64	7	50*	81*
CCC1Nc2ncnc(N3CCN(c4ccccc4)CC3)c2N(Cc2ccc(Br)cc2)C1=O (stereo not drawn)	53*	1	-5	14	2	13	/
COc1cc(C2c3c(n[nH]c3C)C(=O)N2c2ccc(C)cc2)ccc1O (stereo not drawn)	69*	4	8	-6	4	72*	51*
Cc1ccc(-c2nc3cccnc3o2)cc1NC(=O)COc1ccc(Cl)cc1C	85*	64	2	-13	2	19	/
Cc1cc(C)c(S(=O)(=O)c2ccccc2)c(OC(=O)c2c(Cl)cc(Cl)cc2Cl)n1	52*	-5	7	-4	-2	21	/
COc1ccc2oc(=O)c(-c3csc(Nc4ccc(O)cc4)n3)cc2c1	54*	-6	-6	3	1	19	133*
CC(C)C[C@H](NC(=O)c1nc[nH]c1C(=O)N1CCN(C(=O)OC(C)(C)C)CC1)C(=O)OC(C)(C)C	91*	-6	1	51	0	81*	53*
Cc1ccc(NC(=O)COc2ccccc2C(=O)Nc2ccccc2)cc1Cl	-20	5	-12	9	0	/	/
Cc1ccc(C2=NN(C(=O)CCl)C(c3ccco3)C2)o1 (stereo not drawn)	100*	/	8	/	-1	99*	58*
COc1ccc(-c2cn[nH]c2-c2ccc(OC)cc2O)cc1	71*	-27	8	-6	2	62*	32
C[C@H]1CN([C@@H](C)CO)C(=O)Cc2cc(NC(=O)CCC(F)(F)F)ccc2O[C@H]1CN(C)S(=O)(=O)c1ccc(Cl)cc1	55*	/	/	/	1	50*	65*
SMILES	Mdm2 MdmX PPI	Beta cell apopt	Calb FLC	CSC inhib	MPTP inh	Mdm2-MdmX conf	FLuc counter
O=C(Nc1ccccc1)C1C(c2ccccc2)C1(Cl)Cl (stereo not drawn)	11	6	-10	-4	4	/	/
NC(Cc1ccc(F)cc1)c1csc(NC(=O)NC(c2ccccc2)c2ccccc2)n1 (stereo not drawn)	/	/	/	/	1	/	/
COc1ccc2[nH]c3c(N4CCN(Cc5ccc6c(c5)OCO6)CC4)ncnc3c2c1	57*	40	2	4	14	19	/
Cc1ccc(NC(=O)C(c2ccccc2)C2CCCC2)cc1 (stereo not drawn)	/	/	-3	/	46	/	/
Cc1ccc(S[C@@H](CCN2CC[C@H](C)CCC2=O)c2ccccc2)cc1	-3	-1	2	40	1	/	/
O=[N+]([O-])c1ccc2nc(-[n+]3c(-c4ccccc4)cc(-c4ccccc4)cc3-c3ccccc3)[nH]c2c1	81*	45	69	31	5	62*	57*
Cc1cccc(NC(=O)c2cc3n(n2)C(C(F)(F)F)CC(c2ccc4c(c2)OCO4)N3)c1 (stereo not drawn)	51*	/	-35	-1	1	75*	47*
CCCCC(c1nc2ccccc2[nH]1)n1c(-c2ccccc2)nc2ccccc21 (stereo not drawn)	/	/	/	/	2	/	/
O=C(COC(=O)c1c2c(nc3ccccc13)/C(=C/c1cccc([N+](=O)[O-])c1)CCC2)NC1CCS(=O)(=O)C1 (stereo not drawn)	71*	11	-3	67	2	31	/
Cc1ccc(F)cc1NC(=O)N1CCN(c2ccnc3cc(Cl)ccc23)CC1	32	2	-2	0	33	/	/
C[C@@H](NC(=O)[C@@H]1Cc2ccccc2CN1C(=O)OC(C)(C)C)C(=O)NC1CCCC1	16	-9	-23	-15	0	/	/
CCOC(=O)N1CCN(c2ccc(S(=O)(=O)N3CCOCC3)cn2)CC1	6	3	/	-15	0	/	/
Cc1ccc(S(=O)(=O)N2CCCCC2)cc1NC(=O)C1CCC1	1	3	/	1	1	/	/
N#CCCN(C(=O)COC(=O)c1nc(Cl)ccc1Cl)c1ccccc1	-6	6	0	-8	-1	/	/
CCCCCCCCN1C(=O)[C@H](CC(=O)NCCCN2CCCC2=O)C[C@@]2(C(=O)OC)CCCCC=C12	/	/	/	/	-2	/	/
CCN(CC)CCNC(=O)c1ccc(NC(=O)c2cccc(S(=O)(=O)N3CCc4ccccc43)c2)cc1	76*	/	/	/	11	44*	67*
C[C@@]12C(=O)Nc3ccc(F)cc3C(=O)N1[C@H]1c3cc(Cl)ccc3OC[C@@H]1[C@@H]2c1ccccc1	56*	16	/	57	1	34	/
Cc1cc(Nc2ccccc2)n(-c2nc3ccccc3[nH]2)n1	53*	31	-25	-16	2	18	/
O=C(Cc1c(Cl)cccc1Cl)OCC(=O)N1CCOCC1	12	-5	/	-5	-1	/	/
COc1ccc(Nc2nc(N3CCCC3)nc3ccccc23)c(OC)c1	54*	62	0	28	25	2	/
COc1cccc(NC(=O)c2nnn(CC(=O)Nc3cc(C)cc(C)c3)c2N)c1	74*	/	-1	-4	0	4	/
